Source: PMC4336329 (PLoS ONE, 2015)
In all, about 310,000 compounds went through this assay and about 14,000 (4.5%) showed an effect of 50% or more. Effects have a minus sign here. This excerpt belongs to a sample that is enriched for strong results.

These compounds were tested against human ether-à-go-go-related gene (hERG) potassium channel (human, UniProt Q12809) (assay: primary screen, population patch clamp on CHO cells stably expressing hERG; higher = less effect of the substance).
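Note: peak tail current of the secondary pulse compared with the same well before compound.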

human ether-à-go-go-related gene (hERG) potassium channel, sequence (Q12809 whole entry, looked up): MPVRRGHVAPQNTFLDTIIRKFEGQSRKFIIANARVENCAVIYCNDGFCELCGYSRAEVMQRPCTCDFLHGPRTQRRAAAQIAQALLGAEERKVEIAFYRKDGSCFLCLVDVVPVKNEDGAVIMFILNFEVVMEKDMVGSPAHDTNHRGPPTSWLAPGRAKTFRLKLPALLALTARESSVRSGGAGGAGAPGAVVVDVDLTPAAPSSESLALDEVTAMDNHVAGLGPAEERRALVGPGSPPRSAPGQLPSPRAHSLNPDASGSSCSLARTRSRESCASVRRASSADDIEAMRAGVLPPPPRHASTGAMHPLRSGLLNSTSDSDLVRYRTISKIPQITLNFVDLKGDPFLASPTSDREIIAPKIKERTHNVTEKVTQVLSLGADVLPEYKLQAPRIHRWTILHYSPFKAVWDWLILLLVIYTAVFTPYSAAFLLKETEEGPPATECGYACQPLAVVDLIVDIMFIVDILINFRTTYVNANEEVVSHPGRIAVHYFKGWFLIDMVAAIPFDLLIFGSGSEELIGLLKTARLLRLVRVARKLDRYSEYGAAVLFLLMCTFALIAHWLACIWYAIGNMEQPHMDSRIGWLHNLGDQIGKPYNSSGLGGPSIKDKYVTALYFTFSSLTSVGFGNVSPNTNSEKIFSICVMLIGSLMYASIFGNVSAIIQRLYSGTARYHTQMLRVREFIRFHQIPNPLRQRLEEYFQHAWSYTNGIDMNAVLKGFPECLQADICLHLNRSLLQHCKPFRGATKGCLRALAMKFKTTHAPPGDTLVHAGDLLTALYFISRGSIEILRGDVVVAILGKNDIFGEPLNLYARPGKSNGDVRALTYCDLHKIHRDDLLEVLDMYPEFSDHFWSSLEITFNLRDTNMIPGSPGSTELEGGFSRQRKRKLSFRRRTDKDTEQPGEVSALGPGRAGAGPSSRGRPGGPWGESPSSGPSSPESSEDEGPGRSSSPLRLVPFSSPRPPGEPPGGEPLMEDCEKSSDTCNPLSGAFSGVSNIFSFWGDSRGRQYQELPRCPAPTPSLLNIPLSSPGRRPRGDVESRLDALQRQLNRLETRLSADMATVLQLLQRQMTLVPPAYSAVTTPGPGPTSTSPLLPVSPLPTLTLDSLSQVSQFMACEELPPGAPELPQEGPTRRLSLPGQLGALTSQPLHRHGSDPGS

Point of comparison: `O=C(/C=C/c1ccccc1)NC1CC2CCCC(C1)N2Cc1ccccc1` (centres unmarked), “hERG current change (%, negative = inhibition) at 10uM” value -69.7%. Against it:
- COc1ccc(-c2csc(NC(=O)c3ccc(OCC(=O)N4CCOCC4)c(OC)c3)n2)cc1OC — higher, -27.6%
- Cc1ccc(C(=O)CCC(=O)Nc2cccc(C)c2)cc1 — higher, 15.3%
- COCCn1c(=NC(=O)CSCC(=O)N2CCOCC2)sc2cc(C)ccc21 — higher, -14.8%
- COCCCn1c(SCC(=O)OC2CCCCC2)nnc1-c1ccco1 — higher, -56%
- COCCCn1c(SCC(=O)NC2CCCC2)nnc1-c1ccco1 — higher, 9.39%
- Cn1c(SCC(=O)OC2CCCCC2)nnc1-c1ccco1 — higher, 0.11%
- O=C(CSc1nnc(-c2ccco2)n1Cc1ccccc1)OC1CCCCC1 — lower, -92.1%
- O=C(CSc1nnc(-c2ccco2)n1Cc1ccccc1)c1ccc(F)cc1 — higher, -45.7%
- COCCCn1c(SCC(=O)NC2CCCCC2)nnc1-c1ccco1 — higher, -3.26%
- CCCNS(=O)(=O)c1ccc2c(c1)CCCN2C(C)=O — higher, -4.81%
- O=C1Nc2cc(C(=O)NCCCN3CCOCC3)ccc2S/C1=C/c1cccc(Cl)c1 — higher, 9.36%
- CCOC(=O)c1c(P(=O)(N2CCOCC2)N2CCOCC2)noc1N — higher, -0.372%
- Cn1cc(CN2CCCC(CNS(=O)(=O)c3cccc4cccnc34)C2)cn1 (centres unmarked) — higher, 5.77%
- CCC(CC)C(=O)Nc1nnc(S(=O)(=O)N2CCCCCC2)s1 — higher, 1.54%
- OCC1(Cc2ccc(F)cc2F)CCCN(Cc2ccc(Cl)cc2)C1 (centres unmarked) — lower, -74.6%
- CCOc1cc(CN2CCCC(CO)(Cc3ccc(F)cc3F)C2)ccc1OC (centres unmarked) — higher, -55.9%
- COc1cccc(CC(=O)N2CCCC(CO)(Cc3ccc(F)cc3F)C2)c1 (centres unmarked) — higher, -0.432%
- COc1ccc(CN2CCCC(CO)(Cc3ccc(F)cc3F)C2)cc1 (centres unmarked) — higher, 6.12%
- COC(=O)c1ccc(CN2CCCC(CO)(Cc3ccc(F)cc3F)C2)cc1 (centres unmarked) — higher, -42.3%
- CCOc1ccc(-n2cc(-c3ccccc3)c3c(=O)[nH]cnc32)cc1 — higher, 17.2%
- CN(CCc1ccccn1)C(=S)Nc1ccc(Cl)c(Cl)c1 — higher, -3.59%
- COc1ccc(NS(=O)(=O)c2ccc(N3CCOCC3)c(NC(=O)c3ccc(OC)cc3)c2)cc1 — higher, -1.38%
- CCOC(=O)c1ccc(CSC(=N)N)o1 — higher, 17.2%
- CN(C)c1ccc(CN2CCCCCC2)cc1 — higher, -6.11%
- COc1ccc(CCNS(=O)(=O)c2ccc(S(=O)(=O)N3CCCC3)cc2)cc1OC — higher, -6.61%
- O=C(CCCN1C(=O)c2ccccc2C1=O)NCCc1ccc(OC(F)F)cc1 — higher, -65.3%
- O=C(CCCOc1ccc(Br)cc1)NCCc1ccc(OC(F)F)cc1 — higher, -67.7%
- COc1ccc(CCNC(=O)CCCCCN2C(=O)c3ccccc3C2=O)cc1 — higher, -28.6%
- CCOc1ccc(OCCCC(=O)NCCc2ccc(OC)cc2)cc1 — higher, 25.8%
- COc1ccc(CCNC(=O)CCCN2C(=O)c3ccccc3C2=O)cc1 — higher, 2.74%
- O=C(CCCOc1ccccc1)NCCc1ccccc1 — higher, -3.36%
- CCCCCn1c(NC2CCCCC2)nc2c1c(=O)[nH]c(=O)n2C — higher, -17.6%
- N#CCCN(C(=O)Nc1ccc(Cl)c(Cl)c1)c1ccccc1 — higher, -0.506%
- CCOc1cc(/C=C2\SC(=S)N(NS(=O)(=O)c3ccccc3)C2=O)ccc1O — higher, 8.33%
- CCCCn1c(N)c(N(CCC(C)C)C(=O)COC(=O)c2ccccc2)c(=O)[nH]c1=O — higher, 3.79%
- Cc1ccc2nc(N(CCCN(C)C)C(=O)c3ccc(S(=O)(=O)N4CCOCC4)cc3)sc2c1.Cl — higher, -33.9%
- Cc1ccc2nc(N(CCCN(C)C)C(=O)c3ccc(S(=O)(=O)N4CCCCCC4)cc3)sc2c1.Cl — higher, -58%
- Cc1cc(C)c2nc(N(CCCN(C)C)C(=O)c3ccc(S(=O)(=O)N4CCCCCC4)cc3)sc2c1.Cl — higher, -20.3%
- CCOc1ccc2nc(N(CCCN(C)C)C(=O)c3ccc(S(=O)(=O)N4CCCC4)cc3)sc2c1.Cl — lower, -70.4%
- CN(C)CCCN(C(=O)c1ccc(S(=O)(=O)N2CCCC2)cc1)c1nc2ccc(Br)cc2s1.Cl — higher, -47.9%
- CCc1ccc2nc(N(CCCN(C)C)C(=O)c3ccc(S(=O)(=O)N4CCCC4)cc3)sc2c1.Cl — higher, -67.7%
- CCc1ccc2nc(N(CCCN(C)C)C(=O)c3ccc(S(=O)(=O)N4CCc5ccccc5C4)cc3)sc2c1.Cl — higher, -7.91%
- CCOc1ccc2nc(N(CCCN(C)C)C(=O)c3ccc(S(=O)(=O)N4CCc5ccccc5C4)cc3)sc2c1.Cl — higher, -1.08%
- COc1ccccc1N1CC(C(=O)Nc2nnc(SCC(=O)NC(C)C)s2)CC1=O (centres unmarked) — higher, 20.1%
- CC(=O)Nc1ccc(NC(=O)CSc2nnnn2C2CCCCC2)cc1 — higher, -8.79%
- O=C(CNC(=O)N1CC(=O)Nc2ccccc21)Nc1nccs1 — higher, 12%
- CCCc1c(O)nc(SCC(=O)O)[nH]c1=O — higher, 67.7%
- CC1(C)CC(=O)/C(=C(/O)Cc2ccccc2)C(=NCCc2ccccc2)C1 — higher, -45.2%
- O=C(C1CCCCC1)N(Cc1ccccc1)c1ccccn1 — higher, 1.25%
- CCN(CC)C(=O)NC1CC2CCCC(C1)N2Cc1ccccc1 (centres unmarked) — higher, -6.25%
- COc1cc(C(=O)NC2CC3CCCC(C2)N3Cc2ccccc2)cc(OC)c1OC (centres unmarked) — higher, 8.89%
- CNC(=S)NC1CC2CCCC(C1)N2Cc1ccccc1OC (centres unmarked) — higher, -10.1%
- O=C(NC1CC2CCCC(C1)N2Cc1ccccc1)C1CCCCC1 (centres unmarked) — higher, -25.2%
- COc1ccccc1CN1C2CCCC1CC(NC(=O)/C=C/c1ccccc1)C2 (centres unmarked) — higher, -59.4%
- COc1ccc(CN2C3CCCC2CC(NC(=O)/C=C/c2ccccc2)C3)cc1 (centres unmarked) — lower, -88%
- COc1ccc(C(=O)OCC(=O)Nc2c(C)n(C)n(-c3ccccc3)c2=O)cc1OC — higher, 16.5%
- CCc1[nH]nc2c1C(C(C)C)C(C#N)=C(N)O2 (centres unmarked) — higher, 10.8%
- Cn1c(Cc2ccccc2)nnc1SCC(=O)Nc1ccc2c(c1)OCO2 — higher, 5.64%
- Cc1ccc(NC(=O)/C(=C\c2ccccc2)NC(=O)/C=C/c2ccccc2)cc1 — higher, -12.9%
- Cn1c(=O)cc(SCC(=O)N2CCC3(CC2)OCCO3)c2ccccc21 — higher, -1.64%
- CC1CCN(C2(O)C(=O)Nc3ccc(Cl)cc32)CC1 (centres unmarked) — higher, 4.26%
- CC(Sc1ncnc2ccccc12)C(=O)Nc1ccc2c(c1)OCCO2 (centres unmarked) — higher, 5.25%
- Cl.N=c1n(Cc2ccccc2)c2ccccc2n1CC(O)COc1ccccc1 (centres unmarked) — lower, -74.6%
- Cl.N=c1n(Cc2ccc(Cl)cc2)c2ccccc2n1CC(O)COc1ccccc1 (centres unmarked) — higher, -68.2%
- OC(COc1ccccc1)Cn1c2ccccc2c2ccccc21 (centres unmarked) — higher, 6%
- N=c1ccccn1CC(O)COc1ccccc1 (centres unmarked) — higher, -3.09%
- COc1ccc(OCC(O)Cn2c(=N)n(Cc3ccccc3)c3ccccc32)cc1.Cl (centres unmarked) — lower, -73.5%
- COc1ccc(OCC(O)CN2C(=O)c3ccccc3C2=O)cc1 (centres unmarked) — higher, 8.41%
- Cc1cccc(OCC(O)Cn2c(=N)n(Cc3ccccc3)c3ccccc32)c1.Cl (centres unmarked) — lower, -71%
- Cc1cccc(OCC(O)CNC(=O)c2ccccc2C(=O)O)c1 (centres unmarked) — higher, -21.2%
- CC1(C)CC(=O)c2cc(C(=O)N3CCCC(C)(C)C3)c(=O)n(-c3ccccc3)c2C1 — higher, 11.5%
- CCc1c(C)sc(NC(=O)/C=C/C(=O)O)c1C(N)=O — higher, 36.5%
- Cc1ccc(C2CC(=O)Nc3c2ccc2ccccc32)cc1[N+](=O)[O-] (centres unmarked) — higher, 6.65%
- CC(=O)c1nn(-c2ccccc2)cc1C(=O)c1ccc(C)cc1 — higher, 3.72%
- N#Cc1c(C(F)(F)F)cc(-c2ccc(F)cc2)nc1SCC(=O)O — higher, 6.06%
- COc1ccc(OC)c(N(CC(=O)NCc2ccccc2)S(=O)(=O)c2ccc(OC)c(OC)c2)c1 — higher, 18.3%
- CCN(CC)S(=O)(=O)c1ccc(OC)c(NC(=O)CCS(=O)(=O)Cc2ccccc2)c1 — higher, -28%
- Cc1csc(NC(=O)C2C3C=CC(C3)C2C(=O)O)n1 (centres unmarked) — higher, -6.11%
- COC(=O)Cc1ccc(NC(=S)NCc2ccccc2Cl)cc1 — higher, -6.56%
- COC(=O)c1ccc(C(=O)OC)c(NS(C)(=O)=O)c1 — higher, -1.73%
- O=C1CC(C(F)(F)C(F)(F)C(F)(F)F)=Nc2ccccc2N1 — higher, -15.1%
- CC(=O)OCCNC(=O)c1cc2ccccc2oc1=O — higher, 9.06%
- Cl.N=c1n(CCO)c2ccccc2n1Cc1ccccc1 — higher, -25.1%
- Br.CCn1c(=N)n(Cc2ccccc2F)c2ccccc21 — higher, -37.5%
- Br.CC(C)(C)C(=O)Cn1c(=N)n(Cc2ccccc2)c2ccccc21 — higher, -48.2%
- O=c1n(Cc2ccccc2F)c2ccccc2n1Cc1ccccc1F — higher, 19.4%
- Br.N=c1n(CCc2ccccc2)c2ccccc2n1Cc1ccccc1F — higher, -62.6%
- N=c1n(Cc2ccccc2)c2ccccc2n1Cc1ccccc1 — higher, -62.1%
